Compound activity (PubChem BioAssay)
Sampled rows, rich in hits. Any-hit rate of the full collection: about 6%.
D1 potentiator: potentiators of human D1 dopamine receptor; P21728; HEK293 TREx D1 cells, calcium flux, dopamine EC20 potentiation; potentiation, % at 10 µM; 0.036% of 360,000 active; AID 504651; in the data active means potentiation above about 30%
Target sequence (P21728 whole entry, looked up): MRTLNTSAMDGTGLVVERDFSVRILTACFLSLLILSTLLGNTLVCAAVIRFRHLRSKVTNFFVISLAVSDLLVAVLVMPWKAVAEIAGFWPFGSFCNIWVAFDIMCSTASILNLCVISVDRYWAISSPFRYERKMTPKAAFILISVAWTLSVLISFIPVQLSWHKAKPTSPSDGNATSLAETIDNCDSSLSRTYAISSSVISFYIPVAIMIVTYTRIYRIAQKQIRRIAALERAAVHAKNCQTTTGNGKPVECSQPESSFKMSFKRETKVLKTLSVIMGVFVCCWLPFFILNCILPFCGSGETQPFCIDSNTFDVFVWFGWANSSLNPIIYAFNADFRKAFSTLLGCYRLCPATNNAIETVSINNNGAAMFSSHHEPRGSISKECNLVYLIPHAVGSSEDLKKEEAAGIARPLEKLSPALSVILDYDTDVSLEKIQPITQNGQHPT
D3 ag: D3 dopamine receptor (human) agonism | D3R DiscoveRx beta-arrestin cells, luminescence, 90 min | max activation, % | 0.58% of 410,000 active | AID 652048; in the data active means max activation above about 30%
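Agonist-mode cell screen: cells plated at 1500/well and incubated overnight at 37 °C, then exposed to library compounds for 90 min at 37 °C. Detection reagent was added for 30–60 min at room temperature, and luminescence was read.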
DRD3 antagonist: antagonists of human D3 dopamine receptor | P35462 | D3R cells, DiscoveRx beta-arrestin luminescence, antagonist mode; stronger effect = lower value | max response, negative = inhibition, % | 2.5% of 360,000 active | AID 652054; in the data active means max response below about -50%
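Cells expressing the human receptor were seeded at 1500 cells/well, incubated overnight at 37 degrees C in 5% CO2, then exposed to library compounds with dopamine controls for 90 minutes at 37 degrees C before luminescent detection.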
D1 antagonist: human D1 dopamine receptor antagonism; P21728; HEK293 TREx D1 cells, calcium flux, dopamine EC80; stronger effect = lower value; activity change, negative = inhibition, % at 10 µM; 3.2% of 360,000 active; AID 504652; in the data active means activity change below about -30%
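Antagonism measured as reduced calcium response to an EC80 dopamine addition following 180 s compound pre-read; cells were inducible HEK293 Trex D1 plated overnight at 30 C, read kinetically at 1 cycle/sec.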
D1 agonist: human D1 receptor agonism; P21728; HEK293 T-REx D1 cells, calcium flux, agonist mode; activation, % at 2 µM; 1% of 360,000 active; AID 504660; in the data active means activation above about 30%
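Tetracycline-induced HEK293 TREx D1 cells, force-coupled to calcium signalling, were dye-loaded with a no-wash calcium kit. Compound was pin-added after a 10 s baseline. Fluorescence was read kinetically at 1 cycle/s for 180 s, with calcium rises flagged as agonism.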
Hits are given with their value; – = inactive; ? = inconclusive; · = no result given; ! = a repeat was not active.

SMILES	D1 potentiator	D3 ag	DRD3 antagonist	D1 antagonist	D1 agonist
Cc1cccn2c(=O)nc(SCC(=O)c3ccccc3)nc12	–	–	–	-57	–
Cc1cc(C)cc(NC(=O)c2ccc(Cn3nc(C)c(Cl)c3C)o2)c1	–	–	–	–	–
O=C(/C=C/c1ccco1)Oc1cc(Br)cc(/C=N/NC(=O)c2ccccc2O)c1	–	–	–	-35.4	–
CCOC(=O)c1ccc2nc(C)cc(Nc3ccc(OC(C)C)cc3)c2c1	–	–	·	–	–
CC(=O)Oc1ccc2c(c1)CC[C@@H]1[C@@H]2CC[C@]2(C)[C@@H](O)CC[C@@H]12	·	–	·	·	·
CCOc1ccc(-c2cc(C(=O)NC3CCCCC3)[nH]n2)c(C)c1	·	–	–	·	·
CCCCN1C(=O)C(CC(=O)NCc2ccco2)CC(C(=O)N(CC)CC)=C1C (configuration not stated)	·	–	–	·	·
O=C(Nc1cccc(Cl)c1)c1cc(N=Nc2ccc([N+](=O)[O-])cc2Cl)ccc1O	–	–	–	-53.7	–
Cc1ccccc1CNS(=O)(=O)c1ccc2c(c1)OCCO2	–	–	–	-32	–
CC1CCN(C(=O)C(=O)Nc2sc3c(c2C(=O)O)CC(C)(C)OC3)CC1	–	–	–	-58	–
Cn1c(=O)c2c(nc(NCCO)n2CCc2ccccc2)n(C)c1=O	–	–	–	-79	–
CSc1ccc(NC(=O)NN(c2ccccc2)C2CCS(=O)(=O)C2)cc1 (configuration not stated)	·	–	–	·	·
CCOC(=O)CCC1(C(=O)OC)C(=O)CCCCCC=C1C(=O)OC (configuration not stated)	·	–	–	·	·
COc1ccc(C(CNC(=O)c2oc3cc(C)c(C)cc3c2C)N2CCCCC2)cc1 (configuration not stated)	–	–	?	–	–
COc1ccc(CNC(=O)CCC(=O)c2ccc(F)cc2)cc1OC	·	–	–	·	·
CC1CCN(S(=O)(=O)c2cn(CC(=O)Nc3ccc(F)c(Cl)c3)c(=O)c3ccccc23)CC1	–	–	·	–	–
COc1cc2c3nnc(-c4ccc(F)cc4)c-3cn(Cc3ccc(F)cc3)c2cc1OC	–	–	–	-37	–
CCOC(=O)c1ccc2c(c1)N(CC(=O)Nc1ccc(CC)cc1)C(=O)c1ccccc1S2	–	–	·	–	–
Cc1[nH]c2ccccc2c1C(=O)CN1C(=O)NC(C)(c2ccc(Cl)cc2Cl)C1=O (configuration not stated)	–	–	–	–	37.0
CN(C)c1ccc(/C=C(\C#N)c2nc3ccccc3c(=O)[nH]2)cc1	–	–	·	–	97
O=C(CCCc1nc(-c2ccccc2)no1)Nc1cccnc1	–	–	–	–	–
CCCc1nnc(NC(=O)CCC(=O)N2CCN(CCOc3ccc(C)cc3)CC2)s1	–	70	–	–	–
CCOC(=O)C1=NN(C(=O)c2ccccc2)C(O)(c2ccc(C)cc2)C1 (configuration not stated)	–	–	?	–	–
COc1cccc(-c2ccc3c(N)c(C(=O)c4ccc(F)cc4)sc3n2)c1	–	–	·	–	150
CSc1ccc(/C=C2/C(C)=C(CC(=O)O)c3cc(F)ccc32)cc1	·	–	·	·	·
SMILES	D1 potentiator	D3 ag	DRD3 antagonist	D1 antagonist	D1 agonist
CCOc1ccc(CNS(=O)(=O)c2ccc3c(c2)CCCN3C(C)=O)cc1OC	–	–	·	–	–
O=C(NC(c1ccc(Cl)cc1)c1ccsc1)C1CCN(Cc2ccc(Oc3ccccc3)cc2)CC1 (configuration not stated)	·	–	-64.4	·	·
COc1ccc(-c2sc3cc4c(cc3c2C#Cc2cncn2C)OCO4)cc1	·	–	–	·	·
Cc1cccc(OCC(=O)NNC(=O)CCN2CCN(c3ccccc3)CC2)c1C	·	–	-83	·	·
Cc1cc(OCC(=O)N2CCN(c3ccc(F)cc3)CC2)c2c(C)cc(=O)oc2c1	–	–	–	-33	–
Nc1c(-c2nc(-c3ccccc3Cl)no2)nnn1-c1ccccc1F	–	–	·	–	–
O=C(O)c1ccc(-c2ccc(/C=c3/sc4nc5ccccc5n4c3=O)o2)cc1Cl	–	–	–	–	48
Cn1ncc(Cl)c1C(=O)N1CCN(c2ccc(Cl)c(Cl)c2)CC1	–	–	–	–	–
N#CC1c2ccccc2-c2ccccc2N1C(=O)c1ccccc1 (configuration not stated)	·	–	–	·	·
CCCCCCn1c(=O)[nH]c2nc3cc(N)c(C)cc3nc2c1=O	–	–	–	–	295
CC(=O)c1nnn(-c2ccc(C)cc2Cl)c1C	–	–	·	–	–
Cc1ccc2nc(-c3cc(-c4ccccc4)no3)cn2c1	–	–	–	-53	–
Cc1cccc(C)c1-n1nnnc1C(c1ccnc2ccccc12)N1CCN(c2ccccc2F)CC1 (configuration not stated)	·	–	–	·	·
FC(F)(F)c1cc(-c2ccccc2)nc(NCC2CCCO2)n1 (configuration not stated)	–	–	–	–	–
Cc1cc(C)c2c(=O)n(CC(=O)Nc3ccc(Br)c(C)c3)sc2n1	–	–	–	-49.0	–
O=C(CSc1ncc2c(n1)-c1cc(Cl)ccc1N(Cc1ccccc1)S2(=O)=O)Nc1ccc(F)cc1F	–	–	·	–	–
COc1ccc(CN2CCN(Cc3ccc(C)cc3)CC2)c(OC)c1	–	–	-50.4	–	–
O=C(CCn1c(=O)oc2ccccc21)Nc1ccc2c(c1)OCCO2	–	–	–	-38	–
O=C(CCn1cccc1)Nc1ccc(F)cc1	–	–	–	–	–
COc1cccc(NC(=O)Nc2nc(SC)ns2)c1	–	–	–	–	–
COc1ccc(C(=O)C2CCN(C(=O)c3ccc(F)cc3)CC2)cc1	–	–	–	–	–
Cc1ccc2nc(SCC(=O)OCc3ccccc3)nc(=O)n2c1	–	–	-55	–	–
COc1ccc(C(CNC(=O)c2oc3ccc(OC)cc3c2C)N2CCCC2)cc1 (configuration not stated)	–	–	–	–	–
COc1cc(OC)cc(-c2sc3ccc(OC)cc3c2C#CC2(N)CCCCC2)c1	·	36	–	·	·
O=C(NC1CCCC1)c1ccc2c(=O)n(Cc3ccccc3)c(SCc3cccc(F)c3)nc2c1	–	–	·	–	–
SMILES	D1 potentiator	D3 ag	DRD3 antagonist	D1 antagonist	D1 agonist
COc1ccc(CN2CCN(C(=O)CCC(=O)Nc3nnc(CC(C)C)s3)CC2)cc1F	–	–	–	–	36
CCN(CC)C(=O)C[n+]1cccc(C(N)=O)c1	–	–	–	-31	–
Cn1c(=O)c2sccc2n2c(CCC(=O)NCc3ccccc3)nnc12	–	–	·	–	–
CC(=O)c1cccc(NC(=O)CNC(=O)c2sc3ccccc3c2Cl)c1	–	–	–	–	–
Cc1ncc(CN2CCCC(C(=O)Nc3ccc(-c4cccc(F)c4)cc3)C2)n1C (configuration not stated)	–	–	?	-32	–
CCc1ccc(OC(C)C(=O)N2CCC(c3nc4ccccc4s3)CC2)cc1 (configuration not stated)	–	–	·	–	–
